In PubChem BioAssay AID1508600 (Functional Genomics Laboratory (NCATS/FGL), 2020) one finds z-score data, which are given here for 108 sequences.

The whole screen tested about 53,000 sequences, of which about 3,700 (7%) were called active. The full list was thinned out, with actives kept by preference. Unmarked numbers belong to inactive results.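 Rule for the calls: active = gene knockdowns whose robust z-score for IL-1 alpha signal is at least 2 or at most -2, so actives lie on both sides; inactive = the rest.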

This assay in a line: Components of the Cytosolic LPS Sensing Pathway: Gene Identification via Genome-wide siRNA Screen.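 Note: robust z of the log signal after scaling to non-targeting control siRNA wells of the plate.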 The following applies: RAW264.7 macrophages, IL-1a HTRF, actives lie on both sides, screened at 100 nM (by protocol), cells primed 5 h with Pam3CSK4 first. The essentials: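 Supernatant IL-1a by HTRF from RAW264.7 cells primed with Pam3CSK4 (5 hours) and transfected with LipidA (24 hour) after 48h siRNA knockdown at 100 nM; cell viability checked with CellTiter-Glo.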
As for GCCUCUGAUGUAAACAGGATT against Nr2c2ap, the z-score was 0.883.

Take GGUGAUUACUCUUAUGUGATT against Slc7a8: the z-score was -0.663.

For the sequence GCGAUCACAGACAUCAUUGTT against Rabgef1, the z-score was -0.423.

On to GGAAGAAAGAGAGGUGUGATT against Nxf2, for which the z-score was -2.26 (active).

Turning to CUCCUCAGUCAACAAGAACTT against Hoxc11, the z-score was 0.176.

In the case of CCCAAUACAUGAGCUUCUGTT against Ch25h, the z-score is -0.209.

Consider GGAAGUAAAGGGAUUUAACTT against Ankrd46, for which the z-score is 2.19 (active).

Regarding GCGAUGGUAUGUUGAAGGATT against 4930432E11Rik, the z-score is 0.639.

With GGAUCCUCGGGAGUACAUGTT against Crybg3, the z-score is 0.287.

With CCCAACAUAUUUUUUAGCATT against Hmgcll1, the z-score is -0.506.

On to CCUCCACUAUACGGUAAGUTT against Pla2g2c, for which the z-score is -3.37 (active).

GCCAACGCACAUAAUAAAGTT against Ndufa13: the z-score is 0.245.

As for GGAAGCUUCAAGCCAUGGUTT against Creb3, the z-score was -0.919.

As to GCAUGUCGUCUGAGAAAGUTT against Pgr, the z-score is -0.748.

With GAUUGGCUUCAAUCUAGUCTT against Olfr713, the z-score is 0.701.

In the case of GGCUUUGUGGACUUAAUUATT against Cyb5r2, the z-score is -1.

Consider GGCUUGGUGUUUUGAUUAGTT against Rogdi, for which the z-score was 1.6.

GGAUGAGAUCAACUUCCUCTT against Krt7: the z-score is -0.6.

For the sequence GCUCAGUCUCUUGGGUGGUTT against Cel, the z-score was 2.27 (active).

In the case of “GGCUGAAAAGAAAAACAGATT against Rgs5”, the z-score is -0.378.

Regarding GCAAUAGAAAAGUCCGUGGTT against Rbsn, the z-score was -1.12.

Regarding GGAGUUUCACCAGAAGGCUTT against Ttc24, the z-score is 1.63.

With GGUGACCAAGCAGAUAACATT against Prcc, the z-score was -1.19.

With GGAGAACUUCAGUGAGUCCTT against Ambp, the z-score was -2.43 (active).

For GCGACUUAGAAAAGAACAGTT against Ccdc58, the z-score is 1.91.

Take GGCCUUGGUGAAAAUGCAGTT against Plaat1: the z-score was -2.07 (active).

Consider GCCGUCAUCAUGGAAGGUUTT against Bace1, for which the z-score was 0.0589.

Take GUCUUUGUUCAGGAGGUGATT against Ahnak: the z-score is 0.0593.

For the sequence GGUAUUGUGAAACGUACACTT against Ky, the z-score is 0.914.

Consider CCCUCAAAGACCUGUACAUTT against Gm266, for which the z-score is 2.78 (active).

Take CGGAAGAAUAAAAACCGGCTT against Meaf6: the z-score was 0.601.

Consider GGUCUUUAUCUACCAUGGGTT against Itga7, for which the z-score was -1.29.

As for GGGCUUUGCUGUCUAUGCATT against Dmwd, the z-score is -0.617.

Take CCCUGACCUUCAGAUUGUGTT against Olfr788: the z-score was 0.14.

As to GGAUUUCAUUCCAAACAUGTT against Hbs1l, the z-score was -0.161.

As for GCAAAGAAGCUCUUUAGAGTT against Hoxc5, the z-score is 0.455.

For the sequence GCAUACCAAUCACAGUCGATT against Dync2li1, the z-score is -2.55 (active).

For CCGACAUUCAACAAGAUUUTT against Mta1, the z-score is -0.092.

Consider CGAUGGUGAUUCCCAUGUUTT against Olfr996, for which the z-score is 0.529.

Take GAACAUCAUCUCACACUCATT against Olfr874: the z-score is -0.000467.

For the sequence CCACCUGUGCUACCACUUATT against Rexo4, the z-score was -2.34 (active).

As for GGAUGUUGUGGGAAAUGACTT against Plaat1, the z-score was -0.27.

In the case of GCUGAUGGACUCAAGAAAGTT against Zbed5, the z-score was -0.805.

On to GGCAAUGAUGAGACCUAGUTT against Mybbp1a, for which the z-score was 0.0956.

As to CGACUGGAAAAAGAUUGGGTT against Ttf1, the z-score was -0.219.

As for GGCAUCCACACAGAACAAGTT against Zfp467, the z-score is -0.287.

In the case of GACAGGCGGCCUUCCGAGATT against Hyi, the z-score is -0.479.

Take GCAACAAUCUAACCUCAGATT against Mela: the z-score is -2.3 (active).

In the case of GGCCUGAGUAUAAAGUUAGTT against Wbp2, the z-score was 1.6.

As for GGAUAUCUCGGGUUGAAUUTT against Aurka, the z-score is -1.38.

Take GCUUGCUGACCUGAAGUGATT against Krt17: the z-score was 0.262.

In the case of CCUAUGCAUCCCUGACUACTT against Tmem126b, the z-score is 5.07 (active).

With GCACUAGAAGUGUCUUUUCTT against Cdhr1, the z-score was 2.17 (active).

With GGAGCUUUUUAUGUUUUAGTT against Fam177a, the z-score was 1.93.

Regarding GGCUGUAAUGACGAAUACATT against Naa25, the z-score is 0.764.

Turning to GGUAGAGGAUCUCUCUAAATT against Fbxo44, the z-score is -0.444.

Regarding GGUUUUUGUGGAAAUGUGGTT against Smpd4, the z-score was -2.58 (active).

As for GGGCCAAGGAAGAACUUCATT against Clec12a, the z-score was -0.655.

Turning to GCAGUUGGCAGGCUAAAAATT against Mff, the z-score is 1.98.

For CCUAAGAGAUAAGAGCACCTT against Ppa2, the z-score is 0.381.

With CGGUCCCAAACGGUCAAGUTT against Tafa2, the z-score was 1.69.

GCAUAGGAGAGACCAACAUTT against Zcchc10: the z-score is -2.42 (active).

Turning to GCUCCUAUCCACAAUGCUGTT against Radil, the z-score was -0.0853.

On to GGUCUACUCUUCAUAUCGCTT against Rab3d, for which the z-score was -0.566.

Turning to GGUCCUAUUUCGGAGCUUUTT against Tnfsf14, the z-score is 0.365.

With UGGCUGAUAUGAAGGUCUGTT against Krtap31-2, the z-score is 0.154.

Consider CGAAAAUAUGGAUACUACUTT against Ippk, for which the z-score was 0.732.

As for CGAACACUCGUUAAAGAAATT against Krt23, the z-score was 0.247.

Consider GCAUGGUUUAAUGGCUCGGTT against Atpsckmt, for which the z-score was -1.93.

For UUUACUCUCAUGGUAACCUTT against Olfr798, the z-score was -0.386.

For the sequence GGGUUCAAUAACCACAUCATT against Ttc13, the z-score was -2.13 (active).

With GGGCAUGAGAAAUCCACAGTT against Rhox9, the z-score was -1.23.

As to GGAUCUCCCUCUAAAUAUUTT against Hsp90aa1, the z-score is -0.138.

As to GGAGGUGGUACAAUACACCTT against Gsg1, the z-score was 2.86 (active).

Turning to GGAAUAUCCAGUAUUGAUUTT against Cd180, the z-score was -0.396.

Turning to GGAAUAAAGAAUGGUAUACTT against Zfp280d, the z-score is -0.0544.

Regarding CCAGUUACUAGUAAUACUCTT against Mcm3ap, the z-score is -0.0482.

On to GCGAGGAGAGUGUGUUUUCTT against Bop1, for which the z-score is 2.08 (active).

As to CCUAAAGAAAGGUUAAAGATT against Sfr1, the z-score is -0.763.

As for GGUUACUCCUUUUUCAAUGTT against Elf5, the z-score is -0.636.

On to GCUGGUAUGACCAAGAGAATT against Mutyh, for which the z-score is 0.679.

GGCUGGACACUGAGAAAAATT against Adcy4: the z-score is 1.63.

For the sequence GGGAUCAGAGAUAUAGCCATT against Vmn1r192, the z-score is -1.74.

On to GGAAGUGUGAACUUCAUCATT against Zdhhc6, for which the z-score is 2.78 (active).

Regarding GCUUAGAGCUUCAUAUAGCTT against Tlr12, the z-score was -0.367.

For CAAAAAUAUCUACAGAGUCTT against Olfr494, the z-score is 0.207.

Turning to GGUAAAAUUCCAGAGUUGUTT against Serpinb9, the z-score is -0.412.

Consider GCAUCUCUCUACCAUUGACTT against Frmd8, for which the z-score was 0.538.

GGUGACUGUCCUGAACUAUTT against Prr5l: the z-score is 1.7.

As for GGAGGCUGUCUGUCUAAUATT against Trim39, the z-score was 0.25.

For the sequence GGACGUGACCAUGAUGUCUTT against Oacyl, the z-score is -3.46 (active).

In the case of CCAAACACUAUGUGACAAGTT against Trim8, the z-score was -0.626.

On to CAGGCUGGUUACUUUGGCUTT against Lhfpl5, for which the z-score was -0.246.

GGAGAAGAUCACAAGAGGGTT against Slc35b1: the z-score was -0.736.

For the sequence GAUUUGAGACCCAGAUCAUTT against Gzmm, the z-score was 2.08 (active).

Regarding CCAAGAUGCACAGUGAUAATT against Pknox2, the z-score was -0.925.

For GCUCACCUUUCUUGAGAAATT against 4930579C12Rik, the z-score is -0.179.

As for GCUAACAGCAUCCUUUUUGTT against Vmn1r50, the z-score is -0.843.

Regarding GGGCAAACUCUAUAAUCAGTT against BC023105, the z-score is 0.337.

Regarding GGUAGUCUGAACACUCUAATT against Msto1, the z-score was 0.427.

In the case of GGCUUUGAUCAGCAUGAGCTT against Pak4, the z-score was -2.07 (active).

With GGCCAUACACCUGUGACAUTT against Osr2, the z-score is 1.37.

With CCAAGCGAAUGUCAAAAUATT against Fam163a, the z-score is 0.66.

For the sequence GGAAAAAAGGUCUGUAAAUTT against Ubl4b, the z-score is 0.223.

For the sequence GGCCAUUGUUGAAAUGUACTT against Myh14, the z-score was 0.175.

For the sequence GGAUGUGCACGAAGGACAGTT against Cdh2, the z-score is 2.09 (active).

Turning to CCAUGUGCUGUGCACUACGTT against Chst14, the z-score is 0.358.

Turning to GUUGCCAGAUUUGGAUAUUTT against Abcg5, the z-score is 0.664.
